# From ChEMBL document CHEMBL1961873, “Compounds: GSK PKIS; Assays: Nanosyn kinase panel” (2012)
# Experiments:
# [1] = target: T1, Inhibitor of nuclear factor kappa-B kinase subunit epsilon (Homo sapiens) (UniProt Q14164); details: at 1 µM;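 note: reported values are averaged percent inhibition figures against human IKKε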
# T1 sequence (whole entry): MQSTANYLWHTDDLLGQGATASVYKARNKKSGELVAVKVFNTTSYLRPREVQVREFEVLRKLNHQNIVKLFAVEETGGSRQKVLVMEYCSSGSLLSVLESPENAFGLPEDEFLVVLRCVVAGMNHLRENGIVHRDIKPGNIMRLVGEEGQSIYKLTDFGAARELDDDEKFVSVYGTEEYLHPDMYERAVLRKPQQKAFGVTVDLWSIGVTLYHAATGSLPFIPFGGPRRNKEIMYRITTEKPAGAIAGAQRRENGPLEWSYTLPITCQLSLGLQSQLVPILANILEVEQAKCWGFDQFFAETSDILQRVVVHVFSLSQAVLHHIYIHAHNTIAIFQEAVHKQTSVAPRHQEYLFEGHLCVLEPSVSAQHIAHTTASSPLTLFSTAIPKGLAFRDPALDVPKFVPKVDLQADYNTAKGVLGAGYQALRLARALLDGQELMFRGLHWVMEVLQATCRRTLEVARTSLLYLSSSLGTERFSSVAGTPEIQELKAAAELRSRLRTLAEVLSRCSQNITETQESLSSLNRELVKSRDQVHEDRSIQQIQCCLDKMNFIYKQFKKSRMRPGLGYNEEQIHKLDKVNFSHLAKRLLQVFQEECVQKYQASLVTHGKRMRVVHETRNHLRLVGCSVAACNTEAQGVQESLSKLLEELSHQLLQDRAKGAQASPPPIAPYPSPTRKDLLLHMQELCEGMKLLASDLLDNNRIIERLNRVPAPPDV
# [2] = target: T2, Serine/threonine-protein kinase Nek1 (Homo sapiens) (UniProt Q96PY6); details: at 0.1 µM
# T2 sequence (whole entry): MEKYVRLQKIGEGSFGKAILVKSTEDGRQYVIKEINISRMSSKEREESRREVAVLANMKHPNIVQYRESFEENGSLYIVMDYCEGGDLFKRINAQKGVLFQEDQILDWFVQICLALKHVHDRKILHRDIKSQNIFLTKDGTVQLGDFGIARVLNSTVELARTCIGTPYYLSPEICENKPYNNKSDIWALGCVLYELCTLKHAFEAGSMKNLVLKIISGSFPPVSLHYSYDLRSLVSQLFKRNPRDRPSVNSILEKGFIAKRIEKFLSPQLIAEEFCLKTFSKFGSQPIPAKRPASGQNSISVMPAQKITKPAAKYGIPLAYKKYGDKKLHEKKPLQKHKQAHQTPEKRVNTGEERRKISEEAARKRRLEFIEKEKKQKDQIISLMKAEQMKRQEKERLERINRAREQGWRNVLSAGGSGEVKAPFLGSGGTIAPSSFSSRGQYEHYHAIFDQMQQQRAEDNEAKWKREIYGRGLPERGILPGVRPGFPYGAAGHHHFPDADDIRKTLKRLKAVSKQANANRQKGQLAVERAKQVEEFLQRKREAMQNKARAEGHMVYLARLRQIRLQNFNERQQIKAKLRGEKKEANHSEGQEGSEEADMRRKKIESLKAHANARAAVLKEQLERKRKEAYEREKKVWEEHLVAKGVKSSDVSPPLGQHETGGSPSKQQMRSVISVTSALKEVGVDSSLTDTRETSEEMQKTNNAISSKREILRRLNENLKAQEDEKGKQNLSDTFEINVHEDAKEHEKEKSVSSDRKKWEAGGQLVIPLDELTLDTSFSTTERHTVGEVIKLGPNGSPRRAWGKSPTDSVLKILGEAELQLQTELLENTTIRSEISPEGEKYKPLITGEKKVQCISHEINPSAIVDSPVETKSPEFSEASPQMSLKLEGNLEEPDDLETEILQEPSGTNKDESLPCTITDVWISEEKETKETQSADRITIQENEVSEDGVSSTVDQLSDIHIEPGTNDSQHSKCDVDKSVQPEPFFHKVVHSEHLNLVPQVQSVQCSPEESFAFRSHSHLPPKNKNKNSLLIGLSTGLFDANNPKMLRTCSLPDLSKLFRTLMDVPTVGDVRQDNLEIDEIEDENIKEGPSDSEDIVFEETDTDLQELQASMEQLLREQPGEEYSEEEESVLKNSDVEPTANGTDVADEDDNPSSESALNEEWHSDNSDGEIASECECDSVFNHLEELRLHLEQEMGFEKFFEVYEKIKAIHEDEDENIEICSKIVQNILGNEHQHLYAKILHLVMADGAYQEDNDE
# [3] = target: T2, Serine/threonine-protein kinase Nek1 (Homo sapiens); details: at 1 µM
# [4] = target: T3, Serine/threonine-protein kinase Nek2 (Homo sapiens) (UniProt P51955); details: at 0.1 µM
# T3 sequence (whole entry): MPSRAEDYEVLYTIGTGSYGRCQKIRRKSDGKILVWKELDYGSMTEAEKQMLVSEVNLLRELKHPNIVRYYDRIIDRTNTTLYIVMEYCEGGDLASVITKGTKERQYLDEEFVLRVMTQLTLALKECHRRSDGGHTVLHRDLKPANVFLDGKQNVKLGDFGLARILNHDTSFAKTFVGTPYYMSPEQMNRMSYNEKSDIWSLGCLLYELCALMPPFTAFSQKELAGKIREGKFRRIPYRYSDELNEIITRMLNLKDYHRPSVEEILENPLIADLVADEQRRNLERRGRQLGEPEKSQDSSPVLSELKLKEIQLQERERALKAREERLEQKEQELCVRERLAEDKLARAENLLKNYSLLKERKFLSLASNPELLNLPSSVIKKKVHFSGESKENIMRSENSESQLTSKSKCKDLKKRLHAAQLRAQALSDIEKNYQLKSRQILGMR
# [5] = target: T3, Serine/threonine-protein kinase Nek2 (Homo sapiens); details: at 1 µM
# [6] = target: Serine/threonine-protein kinase Nek6 (Homo sapiens) (UniProt Q9HC98); details: at 0.1 µM
# [7] = target: Serine/threonine-protein kinase Nek6 (Homo sapiens) (UniProt Q9HC98); details: at 1 µM
# [8] = target: Serine/threonine-protein kinase Nek7 (Homo sapiens) (UniProt Q8TDX7); details: at 0.1 µM
# [9] = target: Serine/threonine-protein kinase Nek7 (Homo sapiens) (UniProt Q8TDX7); details: at 1 µM
# [10] = target: T4, Serine/threonine-protein kinase Nek9 (Homo sapiens) (UniProt Q8TD19); details: at 0.1 µM
# T4 sequence (whole entry): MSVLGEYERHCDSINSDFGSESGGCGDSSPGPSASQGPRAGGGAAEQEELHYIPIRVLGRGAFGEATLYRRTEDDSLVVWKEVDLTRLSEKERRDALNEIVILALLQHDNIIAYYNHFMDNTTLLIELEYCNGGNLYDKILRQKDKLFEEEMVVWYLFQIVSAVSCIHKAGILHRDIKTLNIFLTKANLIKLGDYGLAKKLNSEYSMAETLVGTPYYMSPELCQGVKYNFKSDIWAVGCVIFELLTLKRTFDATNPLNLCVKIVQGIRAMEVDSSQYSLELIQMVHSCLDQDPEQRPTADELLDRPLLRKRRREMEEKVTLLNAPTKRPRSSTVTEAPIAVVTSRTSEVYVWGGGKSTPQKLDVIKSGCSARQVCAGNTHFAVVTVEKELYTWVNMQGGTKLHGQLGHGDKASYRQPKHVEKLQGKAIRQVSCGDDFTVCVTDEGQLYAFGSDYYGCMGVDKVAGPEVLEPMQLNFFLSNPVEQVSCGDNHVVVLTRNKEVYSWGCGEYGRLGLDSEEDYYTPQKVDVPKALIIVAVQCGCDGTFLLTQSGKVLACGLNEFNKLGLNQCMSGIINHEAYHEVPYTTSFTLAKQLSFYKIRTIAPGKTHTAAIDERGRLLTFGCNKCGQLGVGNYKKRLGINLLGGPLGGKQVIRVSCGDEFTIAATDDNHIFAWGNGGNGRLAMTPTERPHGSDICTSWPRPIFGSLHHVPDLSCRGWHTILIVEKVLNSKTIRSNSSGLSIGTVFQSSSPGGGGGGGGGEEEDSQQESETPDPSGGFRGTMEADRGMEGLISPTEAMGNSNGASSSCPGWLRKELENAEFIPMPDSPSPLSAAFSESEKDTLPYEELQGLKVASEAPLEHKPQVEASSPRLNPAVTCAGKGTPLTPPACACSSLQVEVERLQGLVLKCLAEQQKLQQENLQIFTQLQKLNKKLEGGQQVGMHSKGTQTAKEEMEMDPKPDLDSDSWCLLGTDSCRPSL
# [11] = target: T4, Serine/threonine-protein kinase Nek9 (Homo sapiens); details: at 1 µM
# [12] = target: Serine/threonine-protein kinase PLK1 (Homo sapiens) (UniProt P53350); details: at 0.1 µM
# [13] = target: Serine/threonine-protein kinase PLK1 (Homo sapiens) (UniProt P53350); details: at 1 µM
# [14] = target: T5, Dual specificity protein kinase TTK (Homo sapiens) (UniProt P33981); details: at 0.1 µM
# T5 sequence (whole entry): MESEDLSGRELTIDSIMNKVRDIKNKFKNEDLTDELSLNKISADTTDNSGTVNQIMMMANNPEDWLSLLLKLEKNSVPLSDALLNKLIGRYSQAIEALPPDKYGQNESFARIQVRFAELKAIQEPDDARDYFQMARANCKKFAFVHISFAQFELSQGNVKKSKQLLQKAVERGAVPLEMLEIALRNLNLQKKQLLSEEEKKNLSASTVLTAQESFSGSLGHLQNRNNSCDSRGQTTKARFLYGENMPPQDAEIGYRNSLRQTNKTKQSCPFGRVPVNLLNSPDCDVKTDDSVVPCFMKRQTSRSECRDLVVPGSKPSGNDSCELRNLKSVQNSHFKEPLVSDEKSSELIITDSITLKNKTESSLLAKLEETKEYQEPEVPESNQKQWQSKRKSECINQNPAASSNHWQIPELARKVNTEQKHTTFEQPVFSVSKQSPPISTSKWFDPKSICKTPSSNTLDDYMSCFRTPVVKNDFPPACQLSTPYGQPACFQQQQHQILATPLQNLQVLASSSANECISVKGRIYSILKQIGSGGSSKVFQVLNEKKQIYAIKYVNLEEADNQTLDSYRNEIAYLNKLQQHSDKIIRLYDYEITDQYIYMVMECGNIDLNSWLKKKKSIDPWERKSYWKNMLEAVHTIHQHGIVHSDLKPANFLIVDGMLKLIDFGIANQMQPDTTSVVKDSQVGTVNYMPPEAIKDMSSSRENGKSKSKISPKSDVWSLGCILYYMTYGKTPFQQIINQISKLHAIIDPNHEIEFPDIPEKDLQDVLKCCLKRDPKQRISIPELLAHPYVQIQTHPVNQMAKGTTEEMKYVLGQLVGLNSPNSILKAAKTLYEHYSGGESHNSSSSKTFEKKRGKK
# [15] = tested on: T6, Receptor-type tyrosine-protein kinase FLT3 (Homo sapiens), P36888 [D835Y]; details: at 1 µM
# T6 sequence (whole entry): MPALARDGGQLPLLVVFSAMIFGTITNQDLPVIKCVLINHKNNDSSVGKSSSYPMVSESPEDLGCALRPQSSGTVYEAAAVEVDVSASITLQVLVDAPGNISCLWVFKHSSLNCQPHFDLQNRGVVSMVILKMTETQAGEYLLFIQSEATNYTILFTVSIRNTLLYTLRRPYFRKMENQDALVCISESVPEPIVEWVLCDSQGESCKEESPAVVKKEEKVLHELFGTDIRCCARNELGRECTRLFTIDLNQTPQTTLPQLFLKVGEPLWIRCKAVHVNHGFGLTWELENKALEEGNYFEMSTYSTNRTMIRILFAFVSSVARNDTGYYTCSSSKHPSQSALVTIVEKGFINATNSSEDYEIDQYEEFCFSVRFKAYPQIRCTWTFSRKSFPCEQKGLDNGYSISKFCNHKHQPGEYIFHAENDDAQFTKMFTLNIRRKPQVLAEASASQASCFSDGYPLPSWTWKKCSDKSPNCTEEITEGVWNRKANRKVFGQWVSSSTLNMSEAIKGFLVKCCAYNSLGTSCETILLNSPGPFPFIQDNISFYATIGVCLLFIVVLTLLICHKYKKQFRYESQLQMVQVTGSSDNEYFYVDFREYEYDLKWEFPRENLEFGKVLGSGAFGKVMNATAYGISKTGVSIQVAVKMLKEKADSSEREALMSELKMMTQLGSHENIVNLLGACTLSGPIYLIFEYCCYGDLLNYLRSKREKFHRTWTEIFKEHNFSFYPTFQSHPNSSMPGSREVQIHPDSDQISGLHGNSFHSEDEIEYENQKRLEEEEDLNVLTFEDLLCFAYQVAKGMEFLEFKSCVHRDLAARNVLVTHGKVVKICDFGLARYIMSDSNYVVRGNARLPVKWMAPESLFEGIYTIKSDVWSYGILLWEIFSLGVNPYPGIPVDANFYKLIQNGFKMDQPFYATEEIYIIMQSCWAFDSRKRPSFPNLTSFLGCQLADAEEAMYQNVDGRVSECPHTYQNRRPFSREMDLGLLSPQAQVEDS
# [16] = target: Vascular endothelial growth factor receptor 3 (Homo sapiens) (UniProt P35916); details: at 0.1 µM
# [17] = target: Vascular endothelial growth factor receptor 3 (Homo sapiens) (UniProt P35916); details: at 1 µM
# [18] = target: Macrophage colony-stimulating factor 1 receptor (Homo sapiens) (UniProt P07333); details: at 0.1 µM
# [19] = target: Macrophage colony-stimulating factor 1 receptor (Homo sapiens) (UniProt P07333); details: at 1 µM
# [20] = target: Tyrosine-protein kinase Fyn (Homo sapiens) (UniProt P06241); details: at 0.1 µM
# Chain of Tyrosine-protein kinase Fyn (Homo sapiens) (P06241 2-537 limits assumed): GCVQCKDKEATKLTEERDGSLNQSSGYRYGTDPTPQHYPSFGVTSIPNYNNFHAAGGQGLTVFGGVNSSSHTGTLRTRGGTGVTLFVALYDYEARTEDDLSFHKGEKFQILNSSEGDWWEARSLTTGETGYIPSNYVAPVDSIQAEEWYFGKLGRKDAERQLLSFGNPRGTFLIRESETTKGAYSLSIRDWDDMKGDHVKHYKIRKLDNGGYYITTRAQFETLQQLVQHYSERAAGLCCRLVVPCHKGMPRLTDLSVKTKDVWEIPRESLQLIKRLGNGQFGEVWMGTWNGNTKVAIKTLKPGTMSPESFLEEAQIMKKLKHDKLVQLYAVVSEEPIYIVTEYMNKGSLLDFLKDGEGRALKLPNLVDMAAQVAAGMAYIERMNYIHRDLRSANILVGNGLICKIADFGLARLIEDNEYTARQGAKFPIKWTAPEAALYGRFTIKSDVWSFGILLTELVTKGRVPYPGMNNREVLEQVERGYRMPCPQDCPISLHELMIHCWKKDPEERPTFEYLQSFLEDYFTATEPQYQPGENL
# Chain of Serine/threonine-protein kinase Nek7 (Homo sapiens) (Q8TDX7 whole entry, looked up): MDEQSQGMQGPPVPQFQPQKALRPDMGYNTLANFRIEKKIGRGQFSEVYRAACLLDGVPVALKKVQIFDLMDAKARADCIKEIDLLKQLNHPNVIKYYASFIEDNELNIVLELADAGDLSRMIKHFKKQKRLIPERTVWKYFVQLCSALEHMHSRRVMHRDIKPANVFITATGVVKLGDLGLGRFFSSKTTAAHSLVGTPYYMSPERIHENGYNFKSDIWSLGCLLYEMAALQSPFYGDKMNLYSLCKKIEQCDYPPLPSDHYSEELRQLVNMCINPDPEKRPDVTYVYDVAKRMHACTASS
# Chain of Serine/threonine-protein kinase PLK1 (Homo sapiens) (P53350 whole entry): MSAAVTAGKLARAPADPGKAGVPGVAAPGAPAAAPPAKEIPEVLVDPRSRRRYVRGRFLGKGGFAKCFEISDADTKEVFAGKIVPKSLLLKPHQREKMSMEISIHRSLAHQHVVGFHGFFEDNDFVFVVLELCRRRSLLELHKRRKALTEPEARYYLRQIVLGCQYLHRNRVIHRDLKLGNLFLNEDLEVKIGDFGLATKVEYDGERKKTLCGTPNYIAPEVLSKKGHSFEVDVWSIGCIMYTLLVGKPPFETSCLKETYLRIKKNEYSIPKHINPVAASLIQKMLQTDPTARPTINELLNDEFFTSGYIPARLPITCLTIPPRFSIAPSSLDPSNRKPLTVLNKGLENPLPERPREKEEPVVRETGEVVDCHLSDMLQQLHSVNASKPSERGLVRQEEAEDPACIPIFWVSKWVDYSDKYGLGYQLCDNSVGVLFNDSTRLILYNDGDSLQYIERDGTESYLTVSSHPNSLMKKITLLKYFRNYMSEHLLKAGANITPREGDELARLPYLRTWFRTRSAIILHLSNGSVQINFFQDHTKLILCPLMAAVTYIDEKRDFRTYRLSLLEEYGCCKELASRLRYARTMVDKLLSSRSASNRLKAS
# Chain of Macrophage colony-stimulating factor 1 receptor (Homo sapiens) (P07333 whole entry): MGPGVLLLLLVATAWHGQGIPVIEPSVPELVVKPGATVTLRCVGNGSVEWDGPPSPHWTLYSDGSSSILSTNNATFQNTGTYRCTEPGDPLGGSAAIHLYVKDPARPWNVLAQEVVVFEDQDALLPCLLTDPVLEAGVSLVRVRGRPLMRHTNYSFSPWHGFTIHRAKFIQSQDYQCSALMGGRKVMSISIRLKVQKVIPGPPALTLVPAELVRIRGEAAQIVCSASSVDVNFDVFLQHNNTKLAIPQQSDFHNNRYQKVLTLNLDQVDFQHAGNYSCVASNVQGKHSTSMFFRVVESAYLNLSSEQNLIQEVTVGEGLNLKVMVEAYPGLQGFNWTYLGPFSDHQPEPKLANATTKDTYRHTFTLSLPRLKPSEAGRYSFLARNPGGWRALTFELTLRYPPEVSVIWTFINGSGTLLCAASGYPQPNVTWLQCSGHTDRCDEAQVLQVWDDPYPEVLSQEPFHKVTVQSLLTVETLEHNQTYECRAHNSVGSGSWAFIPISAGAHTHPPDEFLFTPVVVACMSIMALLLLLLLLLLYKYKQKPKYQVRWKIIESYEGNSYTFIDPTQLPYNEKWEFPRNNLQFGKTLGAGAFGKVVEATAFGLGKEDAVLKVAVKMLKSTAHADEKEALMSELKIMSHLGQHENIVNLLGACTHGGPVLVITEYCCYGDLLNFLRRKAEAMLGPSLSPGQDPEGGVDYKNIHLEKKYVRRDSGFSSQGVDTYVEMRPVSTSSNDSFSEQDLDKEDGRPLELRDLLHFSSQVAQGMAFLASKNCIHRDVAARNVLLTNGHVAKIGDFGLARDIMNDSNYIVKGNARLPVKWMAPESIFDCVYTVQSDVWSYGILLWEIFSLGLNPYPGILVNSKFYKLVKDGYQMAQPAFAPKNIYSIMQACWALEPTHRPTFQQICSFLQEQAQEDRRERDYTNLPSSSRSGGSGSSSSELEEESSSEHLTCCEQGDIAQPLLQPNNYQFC
# Chain of Vascular endothelial growth factor receptor 3 (Homo sapiens) (P35916 whole entry): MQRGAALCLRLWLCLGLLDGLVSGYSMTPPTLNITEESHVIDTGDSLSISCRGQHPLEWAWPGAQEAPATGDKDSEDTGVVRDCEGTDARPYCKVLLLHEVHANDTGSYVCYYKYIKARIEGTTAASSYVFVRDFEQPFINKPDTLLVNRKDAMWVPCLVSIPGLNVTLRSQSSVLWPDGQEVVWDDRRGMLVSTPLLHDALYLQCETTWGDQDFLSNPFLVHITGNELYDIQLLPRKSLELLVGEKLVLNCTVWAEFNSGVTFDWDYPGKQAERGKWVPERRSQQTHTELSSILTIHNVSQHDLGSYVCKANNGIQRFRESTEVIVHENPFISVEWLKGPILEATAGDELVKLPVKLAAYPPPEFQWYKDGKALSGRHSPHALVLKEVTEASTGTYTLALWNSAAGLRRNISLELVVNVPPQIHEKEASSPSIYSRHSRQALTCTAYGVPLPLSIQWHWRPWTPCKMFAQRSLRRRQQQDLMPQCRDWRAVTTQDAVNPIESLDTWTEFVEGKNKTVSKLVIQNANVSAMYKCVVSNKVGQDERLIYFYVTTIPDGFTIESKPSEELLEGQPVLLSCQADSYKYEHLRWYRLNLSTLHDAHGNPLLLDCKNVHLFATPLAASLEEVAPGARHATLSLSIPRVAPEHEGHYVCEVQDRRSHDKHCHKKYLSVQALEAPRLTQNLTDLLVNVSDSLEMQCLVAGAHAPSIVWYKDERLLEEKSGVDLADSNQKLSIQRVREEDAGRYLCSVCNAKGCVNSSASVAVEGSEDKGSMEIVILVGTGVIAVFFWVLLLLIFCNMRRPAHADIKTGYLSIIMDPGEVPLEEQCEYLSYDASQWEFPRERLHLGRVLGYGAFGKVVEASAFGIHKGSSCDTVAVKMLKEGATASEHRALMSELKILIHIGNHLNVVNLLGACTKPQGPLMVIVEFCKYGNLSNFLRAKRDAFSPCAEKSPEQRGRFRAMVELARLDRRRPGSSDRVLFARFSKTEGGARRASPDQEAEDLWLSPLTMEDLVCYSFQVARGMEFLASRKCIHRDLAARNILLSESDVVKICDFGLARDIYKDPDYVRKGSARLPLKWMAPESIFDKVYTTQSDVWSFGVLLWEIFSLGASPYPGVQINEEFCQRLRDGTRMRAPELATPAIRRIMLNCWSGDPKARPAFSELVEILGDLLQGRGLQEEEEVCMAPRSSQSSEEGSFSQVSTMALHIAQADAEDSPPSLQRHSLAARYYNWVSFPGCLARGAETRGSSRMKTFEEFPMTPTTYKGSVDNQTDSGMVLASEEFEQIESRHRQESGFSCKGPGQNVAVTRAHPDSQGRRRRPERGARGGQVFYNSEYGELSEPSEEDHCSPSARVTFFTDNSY
# Chain of Serine/threonine-protein kinase Nek6 (Homo sapiens) (Q9HC98 whole entry): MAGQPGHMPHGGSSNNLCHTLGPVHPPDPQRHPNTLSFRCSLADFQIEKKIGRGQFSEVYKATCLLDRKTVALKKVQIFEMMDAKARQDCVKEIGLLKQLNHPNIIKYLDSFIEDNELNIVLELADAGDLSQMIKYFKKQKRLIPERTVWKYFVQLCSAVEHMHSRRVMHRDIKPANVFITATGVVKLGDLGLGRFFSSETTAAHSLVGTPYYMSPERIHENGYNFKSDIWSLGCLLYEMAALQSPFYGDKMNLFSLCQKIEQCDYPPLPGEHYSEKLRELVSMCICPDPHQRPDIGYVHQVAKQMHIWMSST
smiles,measurement,setting,value
CCc1nn2ncccc2c1-c1ccnc(NC2CC2)n1,inhibition,[1],6.61%
same,inhibition,[2],3.1%
same,inhibition,[3],4.93%
same,inhibition,[4],3.32%
same,inhibition,[5],3.36%
same,inhibition,[6],2.16%
same,inhibition,[7],3.98%
same,inhibition,[8],1.99%
same,inhibition,[9],3.9%
same,inhibition,[10],2.26%
same,inhibition,[11],9.21%
same,inhibition,[12],1.29%
same,inhibition,[13],4.87%
same,inhibition,[14],-1.9%
same,inhibition,[15],8.73%
same,inhibition,[16],4.93%
same,inhibition,[17],4.12%
same,inhibition,[18],2.72%
same,inhibition,[19],4.83%
same,inhibition,[20],1.74%
